This is a sample that favours compounds with a hit; in the whole collection about 1.1% have one here.
Y pestis TopoI = Y. pestis Topo-I inhibition via cleavage products; Y. pestis Topo-I cleavage product accumulation, plate reader; activity, % at 10 µM; actives 0.064% (n = 360,000); AID 504884; in the data active = activity above about 50%, passing the limit was not always enough; inconclusive = no clear call, values can overlap the other calls
BioA inh = blocks M. tuberculosis BioA enzyme activity | AID 602481 | inhibition, % at 9.99 µM | actives 0.096% (n = 360,000) | purified M. tuberculosis BioA enzyme, plate reader; in the data active = inhibition above about 40%; inconclusive = no clear call, values can overlap the other calls
PrP UTR inh = inhibition of PrP 5' UTR reporter expression. inhibition, % (no concentration beside the values). actives 0.35% (n = 340,000). cell-based PrP 5' UTR mRNA reporter, plate reader. AID 488862; in the data active = inhibition above about 52%; also: 0 = median of the neutral control wells
FadD28 FP inh = inhibitors of Mycobacterium tuberculosis FadD28 bisubstrate binding | FadD28 bisubstrate probe binding, fluorescence polarization | actives 0.22% (n = 360,000) | inhibition, % at 12.5 µM; in the data active = inhibition above about 8.5%, passing the limit was not always enough; inconclusive = no clear call, values can overlap the other calls
PfHsp40 rescue = restores yeast growth despite PfHsp40 toxicity; growth rescue, % at 12.5 µM; S. cerevisiae expressing PfHsp40, growth rescue, ATP luminescence; AID 504582; actives 0.68% (n = 340,000); in the data active = growth rescue above about 28%, passing the limit was not always enough; inconclusive = no clear call, values can overlap the other calls;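 also: yeast W303a lacking pdr1 and pdr3 grown in galactose medium; growth measured after three days at 30 °C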
PrP 5UTR single = prion 5' UTR mRNA inhibition, cherry-pick retest | cell-based prion protein 5' UTR reporter, plate reader | AID 504592 | actives 48% (n = 1,100) | shares compounds with PrP UTR inh | inhibition, % at 2.5 µM; in the data active = inhibition above about 54%; inconclusive = no clear call, values can overlap the other calls
The depositor's hits bear a star; ? = inconclusive; . = no result given.

SMILES	Y pestis TopoI	BioA inh	PrP UTR inh	FadD28 FP inh	PfHsp40 rescue	PrP 5UTR single
Cc1n[nH]c(C)c1S(=O)(=O)N1CCCC(C(=O)NCc2ccc(F)cc2)C1 (configuration not stated)	-12.3	.	83.7*	-3.3	0.8	3.4
CO[C@@H]1CN(C)C(=O)c2cc(NS(=O)(=O)c3cn(C)cn3)ccc2OC[C@@H](C)N(C)C[C@H]1C	.	-1.0	.	.	.	.
O=C(C1CCCC1)N1CCCCN2[C@H](C1)[C@H](c1ccc(-c3ccncc3)cc1)[C@@H]2CO	.	-2.8	.	.	.	.
CN(C)CC(=O)N1[C@H](C#N)[C@H](c2ccc(-c3ccc(C(=O)N(C)C)cc3)cc2)[C@H]1CO	.	-1.8	.	.	.	.
Cc1nc2cc(-c3ccc(Cl)cc3)nn2c(C)c1CCC(=O)NC(C)c1ccc2c(c1)OCCO2 (configuration not stated)	30.4	0.8	40.2	-0.3	2.1	.
C[C@@H]1CCCCO[C@@H](CN(C)C(=O)c2ccccc2)[C@H](C)CN([C@H](C)CO)C(=O)c2cc(NC(=O)Nc3ccc(F)cc3)ccc2O1	.	0.9	.	.	.	.
CCOc1ccc(C2C(C(=O)c3ccc(C)o3)=C(O)C(=O)N2c2cc(C)on2)cc1OC (configuration not stated)	-9.0	-1.7	-16.9	-4.0	0.0	.
O=S(=O)(N[C@@H]1C[C@H]2CC[C@@H]1C2)c1cccs1	5.9	-0.6	-9.9	-1.4	2.4	.
O=C(C[C@H]1CC[C@@H](NC(=O)c2cccc(F)c2)[C@@H](CO)O1)NCc1ccccc1	.	1.7	.	.	.	.
C[C@@H]1CN([C@@H](C)CO)C(=O)c2cc(-c3ccccc3F)cnc2O[C@@H]1CN(C)Cc1ccccc1F	.	-0.6	.	.	.	.
COc1cccc(NC(=O)C[C@@H]2CC[C@H]3[C@@H](COc4ccc(NC(=O)c5ccccc5F)cc4C(=O)N3C)O2)c1	.	12.6	.	.	.	.
CNC(=O)C[C@@H]1CC[C@H]2[C@@H](COC[C@H](O)CN2C(=O)Nc2cccc(OC)c2)O1	.	1.3	.	.	.	.
Cc1noc(C)c1NC(=O)N(C)C[C@@H]1OCCCC[C@H](C)Oc2ccc(NS(=O)(=O)c3ccccc3)cc2C(=O)N([C@H](C)CO)C[C@@H]1C	.	-1.5	.	.	.	.
COc1ccc(C(=O)N/C(=C\c2ccc3c(c2)OCO3)C(=O)N2CCOCC2)cc1	-1.4	.	76.6*	-0.9	0.1	?
CCCNC(=O)N1[C@H](CO)[C@H](c2ccccc2)[C@@H]1CNC(C)=O	.	3.3	.	.	.	.
COc1ccc(-c2nsc3c(N4CCCCC4C)ncnc23)cc1 (configuration not stated)	-5.2	.	87.3*	0.9	1.8	82.7*
Oc1ccccc1-c1n[nH]c(-c2ccccc2O)n1	-6.3	.	68.6*	-1.1	-0.9	-39.9
CNS(=O)(=O)/C=C/c1ccccc1	-3.1	.	-20.4	-2.3	-0.1	.
O=C(C[C@@H]1C[C@@H]2c3cc(NC(=O)c4cccnc4)ccc3O[C@@H]2[C@H](CO)O1)NCc1ccccn1	.	33.5	.	.	.	.
Oc1ccc(-c2nc(-c3ccc(F)cc3)c(-c3ccncc3)[nH]2)cc1	-13.7	0.7	13.6	1.0	-1.1	.
COc1cccc(-c2nc3n(n2)C(c2cccs2)C(C(=O)Nc2cccnc2)=C(C)N3)c1 (configuration not stated)	-3.0	6.4	85.2*	-7.1	-0.7	4.7
CCOc1ccc(NC(=O)c2cc3c(C)nc4ccccc4c3o2)cc1	10.1	-2.1	61.8*	0.7	-0.5	13.6
COc1cccc2c1C(=O)c1c(O)c3c(c(O)c1C2=O)CC(O)(C(=O)CO)CC3OC1CC(N(C)C)C(O)C(C)O1 (configuration not stated)	-33.6	.	85.6*	64.6*	100.1*	95.1*
N=C(N)SCCc1cnc[nH]1	-4.0	0.4	-10.4	-0.1	-0.8	.
Cc1ccc(C(=O)Nc2ncc(Cc3ccc(SC(F)F)cc3)s2)cc1	-11.4	-0.4	62.3*	-1.9	-0.5	88.8*
SMILES	Y pestis TopoI	BioA inh	PrP UTR inh	FadD28 FP inh	PfHsp40 rescue	PrP 5UTR single
CCN1C=C(C(=O)c2ccccc2)C(=O)CC1	3.5	-1.6	60.5*	0.5	-1.8	-0.1
Cc1cccc(NC(=S)N/N=C/C(C)c2ccccc2)c1C (configuration not stated)	-5.7	.	58.6*	0.2	-0.5	-21.7
CC(=O)N/C(=C\c1ccccc1)C(=O)OCc1ccccc1	-1.7	-1.8	71.5*	-1.6	-0.6	-21.7
C[C@H]1CN([C@@H](C)CO)C(=O)c2cc(C3=CCCC3)cnc2O[C@H]1CN(C)Cc1ccccc1	.	2.3	.	.	.	.
Cc1ccc(C(=O)Sc2cccccc2=O)cc1	4.8	-1.8	57.3*	-0.3	698.3*	?
CCCC1=Nc2cc(C(=O)NCCCOCC)ccc2Sc2ccccc21	31.6	0.5	57.6*	-1.2	0.2	84.4*
Cc1nn(-c2ccccc2Cl)c(Cl)c1/C=N/Nc1cccc(C(=O)O)c1	0.6	.	77.3*	15.9*	1.8	63.8*
COC(=O)C1=C(C(=O)OC)SC2(S1)C(C(=O)OC)=C(C(=O)OC)Sc1c2ssc1=O	-6.1	.	74.8*	1.3	18.7	71.6*
Cc1noc(C)c1NC(=O)N(C)C[C@H]1OCCCC[C@@H](C)Oc2ccc(NS(=O)(=O)c3ccc(F)cc3)cc2C(=O)N([C@@H](C)CO)C[C@@H]1C	.	0.9	.	.	.	.
N#Cc1cnn(-c2ccccc2)c1NC(=O)CN1CCOCC1	-5.7	-3.5	.	-0.4	.	.
CC(=O)Nc1ccc(Nc2cc(C)nc3c(-c4ccccc4)cnn23)cc1	-1.9	1.1	59.6*	3.5	?	-4.3
CCCCC(=O)NC(c1ccc(Cl)cc1)c1ccc2cccnc2c1O (configuration not stated)	-17.1	-1.4	28.3	-2.4	-1.5	.
C[C@H](CO)N1C[C@H](C)[C@@H](CN(C)Cc2ccc(Cl)c(Cl)c2)OCCCC[C@H](C)Oc2ccc(NC(=O)Nc3cccc4ccccc34)cc2C1=O	.	-2.0	.	.	.	.
C[C@@H]1CN([C@@H](C)CO)C(=O)c2ccccc2-c2ccccc2CO[C@H]1CN(C)C(=O)CCC(F)(F)F	.	0.5	.	.	.	.
CCN(CC)C1CCCCC1NS(=O)(=O)c1ccc(Cl)cc1 (configuration not stated)	-1.8	-0.2	79.9*	-2.3	-0.5	-7.9
C[C@H]1CN([C@@H](C)CO)C(=O)c2cc(NC(=O)CCN3CCOCC3)ccc2O[C@@H]1CN(C)Cc1ccc(C(F)(F)F)cc1	.	-0.7	.	.	.	.
Cc1ccc(S(=O)(=O)N(C)C[C@@H]2OCCCC[C@H](C)Oc3ccc(NC(=O)Nc4cccc5ccccc45)cc3C(=O)N([C@H](C)CO)C[C@H]2C)cc1	.	-1.0	.	.	.	.
